IL1B secr inh – inflammasome signaling inhibition, IL-1 beta readout; THP-1 LPS/ATP IL-1B secretion, AlphaLISA, 16 h; stronger effect = lower value; activity change, % at 57.5 µM; 360,000 tested, 4.7% active; AID 743279; in the data active = activity change below about -50%; inconclusive = mostly about -30% to -49%; also: % is scaled to controls: 0 for no effect and ±100 for the full control effect
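Secreted IL-1B measured by AlphaLISA bead assay after 16 h compound exposure of THP-1 cells; compounds (final up to 57.5 uM) added 1 h before LPS (250 ng/mL) and ATP (1.25 mM) stimulation; lower signal means less secretion.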
HepG2 tox – HepG2 cytotoxicity, counter-screen for TGF-b inhibitors | Potency, µM (titrated, usually from 46.1 µM), for the others: at the top dose activity change, negative = cytotoxicity, actives largely listed as cytotoxic | AID 588856 | 410,000 tested, 0.76% active | HepG2 CAGA-GFP viability, ATP luminescence, 18 h; also: potency is read from the fitted curve at half-maximal effect
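HepG2 CAGA-GFP cells (1000/well, DMEM with 1% FBS) received compound, then TGF-beta at 500 pg/mL final, and were incubated 18 hours at 37 degrees C. Viability was read by CellTiter-Glo luminescence. Media-only wells were set as complete cell-killing and DMSO as no toxicity.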
TDP1 inh – TDP1 (human) enzyme inhibition; recombinant TDP1, AlphaScreen DNA substrate cleavage; Q9NUW8; 350,000 tested, 0.28% active; Potency, µM (top dose mostly 130 µM), for inactives: at the highest dose activity change, negative = inhibition, hits mostly inhibitors; also: potency is read from the fitted curve at half-maximal effect; % is scaled to controls: 0 for no effect and ±100 for the full control effect; nearly all actives have a fitted effect of over 40% in size
Target sequence (Q9NUW8 whole entry, looked up): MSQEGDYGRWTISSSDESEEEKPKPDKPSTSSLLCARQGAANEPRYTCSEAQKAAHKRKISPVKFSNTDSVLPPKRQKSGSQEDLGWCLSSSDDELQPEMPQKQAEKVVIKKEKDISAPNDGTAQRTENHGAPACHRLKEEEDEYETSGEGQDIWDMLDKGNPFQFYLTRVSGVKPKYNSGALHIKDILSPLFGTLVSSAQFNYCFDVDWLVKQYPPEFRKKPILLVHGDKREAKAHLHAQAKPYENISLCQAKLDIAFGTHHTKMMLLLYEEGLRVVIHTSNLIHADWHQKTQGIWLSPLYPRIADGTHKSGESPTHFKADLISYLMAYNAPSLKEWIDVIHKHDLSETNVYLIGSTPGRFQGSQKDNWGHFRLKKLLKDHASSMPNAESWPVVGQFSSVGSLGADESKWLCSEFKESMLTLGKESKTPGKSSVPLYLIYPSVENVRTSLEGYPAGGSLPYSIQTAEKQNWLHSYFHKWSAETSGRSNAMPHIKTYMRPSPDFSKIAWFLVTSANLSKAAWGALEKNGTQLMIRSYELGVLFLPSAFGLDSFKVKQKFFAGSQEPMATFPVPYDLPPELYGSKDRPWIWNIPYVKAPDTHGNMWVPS
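Steps: enzyme plus compound, 15 min RT; add biotin/phosphotyrosine-FITC oligonucleotide (15 nM final), react 5 min; add donor/acceptor beads (10 ug/ml final), 10 min; read AlphaScreen. Tdp1 at 1 nM final.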
TGFb inhibitor – inhibitors of TGF-b signaling; Potency, µM (doses to about 46.1 µM), for the others: at the highest dose activity, negative = inhibition, most hits filed as inhibitors; HepG2 CAGA-GFP TGF-b/SMAD3 reporter, GFP fluorescence, 18 h; TGF-beta stimulated, 500 pg/mL final; 410,000 tested, 1.2% active; also: potency is read from the fitted curve at half-maximal effect; % is scaled to controls: 0 for no effect and ±100 for the full control effect; nearly all actives have a fitted effect of over 65% in size
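Smad-responsive CAGA-GFP expression was quantified in HEPG2 cells exposed to compounds and 500 pg/mL final TGF-beta for 18 h at 37 degrees C; unstimulated wells defined full inhibition.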
TDP1 cell noCPT – qHTS for Inhibitors of human tyrosyl-DNA phosphodiesterase 1 (TDP1): qHTS in cells in absence of CPT | Potency, µM (titrated, usually from 46.2 µM), for the others: at the highest dose activity change, negative = growth inhibition, actives largely listed as inhibitors | DT40 Tdp1-/- hTDP1 cells, no CPT, ATP luminescence, 48 h | 420,000 tested, 15% active; also: potency is read from the fitted curve at half-maximal effect; % is scaled to controls: 0 for no effect and ±100 for the full control effect; nearly all actives have a fitted effect of over 55% in size
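Growth of hTDP1-complemented DT40 Tdp1-knockout cells is measured by ATP luminescence after at least 48 hr compound exposure at 37 °C, with DMSO substituting for the 20 nM CPT used in the parallel screen.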
DT40 TDP1 CPT – DT40-hTDP1 cell growth loss with CPT; chicken DT40 Tdp1-/-;hTDP1 cells + 20 nM CPT, ATP luminescence, 48 h; Potency, µM (top dose mostly 46.2 µM), for inactives: at the highest dose activity change, negative = growth inhibition, actives largely listed as inhibitors; 420,000 tested, 12% active; also: potency is read from the fitted curve at half-maximal effect; % is scaled to controls: 0 for no effect and ±100 for the full control effect; nearly all actives have a fitted effect of over 55% in size
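Cell growth measured by CellTiter-Glo luminescence after a minimum 48 h, 37 C compound exposure with 20 nM CPT in Tdp1-knockout DT40 cells stably expressing hTDP1, seeded 400/well; qHTS titration format.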
Starred values were filed as active, the others as inactive; ? = inconclusive; . = no result shown; [ ] = another dose, or the depositor's remark. Hits are enriched below; roughly 18% of the tested compounds scored in any of these assays. Unless noted, calls follow the shape of the dose curve; as a rule, active = well fitted curve in the direction sought with a large enough effect; inconclusive = small, poorly fitted or top-dose-only effect, or another doubt; inactive = no such curve, though single readings can be large; an effect the other way counts as inactive or inconclusive.

SMILES	IL1B secr inh	HepG2 tox	TDP1 inh	TGFb inhibitor	TDP1 cell noCPT	DT40 TDP1 CPT
Oc1ccccc1N=Nc1ccccc1O	128	-31%	9%	?	4.6µM*	4.6µM*
COc1cccc(CNC(=O)Cn2c(=O)ccc3cc(S(=O)(=O)N4CCCC4)ccc32)c1	.	-22%	2%	2%	-23%	-22%
O=C(Cn1nc(-c2ccccc2)c2cnc3ccc(F)cc3c21)NC1CCCC1	.	0%	3%	29%	2%	-19%
COc1ccc(CC(=O)NNS(=O)(=O)c2ccccc2[N+](=O)[O-])cc1OC	-10	-30%	2%	?	-18%	7%
CCCCNC(=O)c1cc2n(n1)CCCN(Cc1ccc(C)cc1)C2=O	.	-13%	6%	1%	?	?
NC(=O)c1ccsc1NC(=O)COC(=O)c1c(F)cccc1Cl	9	-5%	-4%[56.1 µM]	-15%	8.2µM*	?
COc1ccc(C)cc1Nc1n[n+](-c2ccccc2)c(-c2c(OC)ccc3ccccc23)s1	-75*	-62%	10%	?	5.2µM*	5.8µM*
Cc1nc(-c2ccc(NC(=O)C3CCCCC3)cc2)cs1	-14	-7%	-3%	8%	21µM*	-22%
Cc1cc(C)cc(N2C(=O)CCSC23C(=O)N(Cc2ccccc2)c2ccccc23)c1 (stereo not drawn)	.	-16%	-2%	?	5.8µM*	5.8µM*
CCOC(=S)SCc1cn2ccc(C)cc2n1	-57*	-41%	8%	?	?	?
CC1=C(C(=O)OCCCCCl)C(c2cc3c(cc2Br)OCO3)NC(=O)N1 (stereo not drawn)	-18	-8%	.	-3%	?	-27%
CC(C)(C)n1ncc2c(=O)n(Cc3ccccc3Cl)cnc21	.	-4%	.	-9%	.	.
COCOc1ccc(/C=C/C(=O)c2c(OCOC)cc(OCOC)c(CC=C(C)C)c2O)cc1OCOC	19	-9%	.	17%	?	?
CC(=O)Nc1cnc(-c2cccc(C(=O)N(C)C)c2)cn1	17	4%	.	1%	2%	-4%
CC(C)C(=O)OCC(=O)[C@@]12O[C@H](C3CCCCC3)O[C@@H]1C[C@H]1[C@@H]3CCC4=CC(=O)C=C[C@]4(C)[C@H]3[C@@H](O)C[C@@]12C	.	.	.	.	-16%	-8%
c1ccc(CN2CCC3(CC2)Nc2ccccc2CO3)cc1	-16	-14%	3%	-3%	-9%	-11%
CCC(CC)C1C(C#N)=C(N)Oc2n[nH]c(C)c21 (stereo not drawn)	-88*	-60%	6%	9%	16µM*	18µM*
Cc1ccc(C(=O)CN2/C(=C(\O)c3ccccc3)C(=O)c3ccccc3S2(=O)=O)c(C)c1	9	-37%	-1%	-2%	16µM*	12µM*
COc1ccc(Sc2ccc(NC(=O)c3ccccc3Cl)cc2C#N)cc1	-11	-29%	-2%	-27%	13µM*	?
O=C(Nc1ccc2nc(SCC(=O)N3CCCC3)sc2c1)c1ccc(Br)cc1	.	-8%	-1%	-21%	?	-30%
CCC1=Nc2cc(C(=O)NCc3ccccc3OC)ccc2Sc2ccc(Cl)cc21	.	-4%	8%	0%	?	?
COc1ccc(C2CC(c3ccc(Br)cc3)=NN2C(=O)CN2CCCC2)cc1 (stereo not drawn)	-62*	-35%	-1%	?	12µM*	?
Cc1cc(Br)cn2c(Cc3ccsc3)c(-c3ccc(Cl)cc3)nc12	89	-14%	.	-30%	18µM*	15µM*
COc1nc(N)nc(N)c1NS(=O)(=O)c1ccc(C)cc1	24	10%	4%	17%	13%	-2%
CCOc1cccc(=O)c2c(C)n(CC(=O)c3ccccc3)c(C)c12	-59*	-25%	9%	7%	?	?
SMILES	IL1B secr inh	HepG2 tox	TDP1 inh	TGFb inhibitor	TDP1 cell noCPT	DT40 TDP1 CPT
CCn1c(C)nc2cc(C(=O)N/N=C/c3cccc(OC)c3O)ccc21	166	-5%	4%	0%	?	?
Cc1cc(-n2[nH]c(C)c(C)c2=O)nc(-c2ccccc2O)n1	82	-18%	3%	-22%	?	16µM*
O=c1c2ccccc2nnn1Cc1ccccc1	-11	0%	-2%	1%	11%	0%
Cc1ccc(OCC(=O)O/N=C(\N)Cc2ccc(Cl)cc2)cc1	0	-91%	.	-21%	4.6µM*	6.5µM*
CC(C)(C)OC(=O)N1CCC(c2c(C(=O)NCCN3CCc4ccccc4C3)cnn2-c2ccc(F)cc2F)CC1	.	-70%	-1%	?	12µM*	21µM*
COc1ccc(Br)cc1CN(C)CC(=O)Nc1c(Cl)cccc1Cl	?	-37%	5%	?	23µM*	?
Cc1cc(-c2cc(N)n(-c3ccccc3)n2)c(C)n1C1CCCC1	-12	-1%	5%	-2%	?	29µM*
Fc1ccccc1N1CCN(c2ncnc3onc(-c4ccc(Cl)cc4)c23)CC1	.	-6%	1%	3%	21µM*	-26%
COc1ccc(-n2c(C)c([N+](=O)[O-])c3ccc(O)c(CN(C)C)c32)cc1	-59*	5%	4%	29%	2.6µM*	?
N#Cc1c(-c2ccc(F)cc2)c(-c2ccc(F)cc2)nn(CCO)c1=O	5	1%	.	-28%	3.3µM*	4.6µM*
CCOC(=O)CC1CCCCN1C(=O)c1ccc2oc(CCc3ccccc3)nc2c1 (stereo not drawn)	22	-5%	4%	-2%	15µM*	21µM*
